Most compounds without a hit are left out; they make up all but 20% or so of the library.
HCMV antiviral: blocks human cytomegalovirus replication. HFF cells, HCMV-luciferase reporter, 72 h; stronger effect = lower value. activity change, negative = inhibition, % at 57.5 µM. 410,000 tested, 4.5% active. AID 1259415; in the data active = activity change below about -60%; inconclusive = no clear call, values can overlap the other calls; inactive = above about -39%
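Two compound doses tested in HFFs infected with HCMV-luciferase, MOI 1 PFU/cell, 72 h at 37C. Lysate luminescence read with OneGlo; data normalized against buffer-only and 10uM Salinomycin inhibitor controls.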
Shiga inhibitor: inhibitors of Shiga toxin in Vero cells. Vero cells, Shiga toxin protein synthesis inhibition reporter. inhibition, % at 38.7 µM. 290,000 tested, 9.2% active. AID 2315; in the data active = inhibition mostly above about 28%, no sharp cut-off; inactive = mostly below about 43%
Pf growth 96h: inhibits malaria parasite growth, 96 h; AID 504834; 320,000 tested, 6.9% active; P. falciparum luciferase reporter growth, 96 h; Potency, µM (doses to about 28.7 µM), usual class: inhibitors
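Plates of compound plus infected erythrocytes (2% hematocrit, 0.05% parasitemia final) incubate 96 hours, 37 C, 5% CO2. Detection reagent added; reduced luminescence from the parasites' luciferase reporter flags inhibition.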
Pf growth 48h: inhibits P. falciparum growth in the first generation, 48 h. Potency, µM (series often up to 28.7 µM), usual class: inhibitors. P. falciparum luciferase growth in erythrocytes, 48 h. AID 504832. 310,000 tested, 5.9% active
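Here the parasites carry a stable luciferase gene and grow inside erythrocytes in Albumax-based RPMI medium with compound for one erythrocytic cycle. Activity is scored as loss of luminescent signal.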
CHX counter: counter-screen for Shiga toxin inhibitors: cycloheximide protein synthesis inhibition | 300,000 tested, 12% active | AID 2314 | max response, % | cell reporter, cycloheximide protein synthesis inhibition counterscreen; in the data active = max response mostly above about 13%, no sharp cut-off; inactive = mostly below about 14%; also: read at 38.3 µM for the half of the compounds with a filed dose
Each line names hits and unclear results; the compound was inactive in the other large screens. Unless noted, calls follow the shape of the dose curve; as a rule, active = well fitted inhibition curve with a large enough effect; inconclusive = small, poorly fitted or top-dose-only effect, or another doubt; inactive = no such curve, though single readings can be large or run the other way.

O=C(O)c1ccc2c(c1)C(=O)N([C@]1(C(=O)O)C[C@H]1c1ccccc1)C2=O	Pf growth 48h inconclusive (no result: HCMV antiviral)
CCn1c(SCC(=O)NNC(=O)c2ccccc2)nnc1-c1ccncc1	Pf growth 96h inconclusive
COc1ccc(NC(=O)c2nn(C)cc2[N+](=O)[O-])cc1	CHX counter 15
O=C(NCc1ccccc1)c1nc2ccccc2nc1-c1ccc(F)cc1	none (no result: Shiga inhibitor, Pf growth 96h, Pf growth 48h, CHX counter)
COc1ccc(C)cc1NC(=O)CCS(=O)(=O)c1ccc2c(c1)CC(=O)N2C	none (no result: Shiga inhibitor, Pf growth 96h, Pf growth 48h, CHX counter)
O=C(Cc1nc(-c2ccc([N+](=O)[O-])cc2)cs1)Nc1ccccc1	HCMV antiviral -91.9
CN(C)S(=O)(=O)c1cccc2c1C(=O)c1ccccc1C2=O	Pf growth 96h 10µM, Pf growth 48h 12µM
CNC(=S)N1N=C2c3ccccc3CCC2C1c1ccccc1Cl (configuration not stated)	HCMV antiviral inconclusive, Pf growth 96h inconclusive, Pf growth 48h inconclusive
CCOC(=O)c1ccc(NC(=O)Nc2nc3ccccc3s2)cc1	none (no result: Shiga inhibitor, Pf growth 96h, Pf growth 48h, CHX counter)
COC(=O)c1ccc(Cn2nnc3ccccc32)cc1	Pf growth 48h inconclusive
O=C(CCNC(=O)c1ccccc1Cl)Nc1nc(-c2ccc(F)cc2)cs1	HCMV antiviral -80.5, Pf growth 96h inconclusive
CC(C)C(=O)N1CCN(c2ccc(NC(=S)NC(=O)c3cc4ccccc4o3)cc2)CC1	Shiga inhibitor 75, Pf growth 96h 5.2µM, CHX counter 33
CC(=O)c1ccc(NC(=S)Nc2cccc3ccccc23)cc1	Shiga inhibitor 106, CHX counter 73
CCN=C(NCC)SC1CC(=O)N(CCc2ccccc2)C1=O (configuration not stated)	none (no result: Shiga inhibitor, Pf growth 96h, Pf growth 48h, CHX counter)
Clc1ccc(C[n+]2csc3ccccc32)cc1	Shiga inhibitor 43, CHX counter 19
NC(=O)C1CCN(c2nc(-c3ccc(C(F)(F)F)cc3)cs2)CC1	Pf growth 48h inconclusive (no result: HCMV antiviral, Shiga inhibitor, CHX counter)
O=C(Nc1ccccc1C(=O)NC1CCCCC1)c1ccccc1	Pf growth 96h 6.6µM, Pf growth 48h inconclusive
Cn1c2ccccc2c(=O)c2cc(NCCCN3CCOCC3)ccc21	none (no result: Shiga inhibitor, Pf growth 96h, Pf growth 48h, CHX counter)
COc1ccc(-c2noc(CNS(=O)(=O)c3ccc(Br)cc3)n2)cc1OC	none (no result: Shiga inhibitor, Pf growth 96h, Pf growth 48h, CHX counter)
O=C(N/N=C/c1cccc(Oc2ccccc2)c1)c1ccncc1	Pf growth 96h 3.7µM
COC(=O)Nc1nn(-c2ccc(Cl)cc2)c(=O)c(C#N)c1C	Pf growth 96h inconclusive, Pf growth 48h inconclusive
CNC(=O)c1cc(Oc2ccc(NC(=O)Nc3ccc(Cl)c(C(F)(F)F)c3)cc2)ccn1	HCMV antiviral -99.9, Pf growth 48h inconclusive (no result: Shiga inhibitor, CHX counter)
Clc1cccc(-n2ncc3c(NCCCN4CCOCC4)ncnc32)c1	none (no result: Shiga inhibitor, Pf growth 96h, Pf growth 48h, CHX counter)
CCCN(CCC)C(=O)c1ccc2c(=O)n(Cc3ccco3)c(=S)[nH]c2c1	HCMV antiviral -90
CCN(Cc1cnn(C)c1)Cc1nc(C(c2ccccc2)c2ccccc2)no1	Pf growth 48h inconclusive
COc1ccc(OC)c(NC(=O)Nc2ccc(Cl)cc2)c1	Pf growth 96h inconclusive (no result: HCMV antiviral, Pf growth 48h)
Cc1ccc(S(=O)(=O)Cn2nnnc2C(c2ccccn2)N2CCN(c3ccccc3)CC2)cc1 (configuration not stated)	Pf growth 48h inconclusive
COc1ccc(OC)c(S(=O)(=O)N2CCCC(C(=O)NCc3cccnc3)C2)c1 (configuration not stated)	none
CCOC(=O)C1CCCN(c2c(NCCc3ccc(C)cc3)c(=O)c2=O)C1 (configuration not stated)	Pf growth 48h inconclusive
COc1ccc(-c2[nH]ncc2-c2ccc(Cl)cc2)c(O)c1	HCMV antiviral -65, Pf growth 96h 4.1µM, Pf growth 48h 12µM
COc1ccccc1C(=O)Nc1cc2c(cc1N1CCOCC1)n(C)c(=O)n2C	none (no result: Shiga inhibitor, Pf growth 96h, Pf growth 48h, CHX counter)
COc1ccc2c(CCNC(=O)CN3C(=O)c4ccccc4C3=O)c[nH]c2c1	none
COC(=O)[C@@]1(Cc2ccc(OC)cc2)[C@H]2c3cc(C(=O)N4CCCC4)n(C[C@H](O)CO)c3C[C@H]2CN1C(=O)c1ccccc1	none (no result: Shiga inhibitor, Pf growth 96h, Pf growth 48h, CHX counter)
Cc1cc(C)n(CCc2nc(-c3ccco3)cs2)n1	HCMV antiviral -105 (no result: Pf growth 48h)
Cc1cc(-c2csc(NC(=O)C3=COCCO3)n2)c(C)n1C	Pf growth 96h inconclusive, Pf growth 48h inconclusive (no result: Shiga inhibitor, CHX counter)
CCC(=O)Nc1ccc(Nc2ccccc2)cc1	Shiga inhibitor 33.6, Pf growth 48h inconclusive, CHX counter 15.7
Fc1ccc(NCc2ccccc2-c2nnc(-c3ccccc3Cl)o2)cc1Cl	none (no result: Shiga inhibitor, Pf growth 96h, Pf growth 48h, CHX counter)
CCOc1ccccc1CNC(=O)CCCN1C(=O)c2cccnc2Oc2ccc(Cl)cc21	none (no result: Shiga inhibitor, Pf growth 96h, Pf growth 48h, CHX counter)
COc1cccc(NC(=O)c2ccc3nsnc3c2)c1	Shiga inhibitor 78, CHX counter 28
CCn1c(=O)cc(OCC(=O)N2CCN(c3ccc(OC)cc3)CC2)c2ccccc21	HCMV antiviral -95 (no result: Shiga inhibitor, Pf growth 96h, Pf growth 48h, CHX counter)
O=C(/C=C/c1ccccc1)N1CCC(Cc2ccccc2)CC1	Pf growth 96h 8.28µM, Pf growth 48h inconclusive
COc1ccc(C(=O)N/N=C/c2ccc3cccc(O)c3n2)cc1	HCMV antiviral inconclusive, Pf growth 48h inconclusive
COc1ccc(-c2cccc(C(=O)Nc3cccc(C(=O)O)c3)c2)cc1	Shiga inhibitor 106, CHX counter 103
O=C(NCc1ccccc1F)Nc1nnc([C@@H]2C[C@H](O)[C@@H](CO)O2)s1	none (no result: Shiga inhibitor, Pf growth 96h, Pf growth 48h, CHX counter)
Cc1ccccc1OCC(O)CN(Cc1ccccc1O)C1CCCCC1 (configuration not stated)	HCMV antiviral inconclusive, Pf growth 96h 0.19µM, Pf growth 48h 0.23µM
Cc1ccc(-n2c(C)nnc2SC(C)C(=O)N2CCCC2)cc1 (configuration not stated)	none
Cc1oc2c(CN3CCCC3)c(O)ccc2c(=O)c1-c1ccc(Br)cc1	Pf growth 96h inconclusive, Pf growth 48h 9.3µM
O=C(/C=C/c1cn(-c2ccccc2)nc1-c1cccnc1)N1CCCC1	Pf growth 96h inconclusive, Pf growth 48h inconclusive
Cc1ccc2c(=O)c(C(=O)c3cccc(Cl)c3)cn(CC(=O)Nc3ccccc3C(F)(F)F)c2n1	none (no result: Shiga inhibitor, Pf growth 96h, Pf growth 48h, CHX counter)
Cc1ccc(C)c(C(=O)CSc2nc3ccccc3c(=O)[nH]2)c1	HCMV antiviral -66
COCCn1nnnc1SCC(=O)Nc1ccc2c(c1)OCO2	none
CC(Sc1nnc(C2CC2)n1C1CC1)C(=O)c1ccc(Br)cc1 (configuration not stated)	HCMV antiviral -62, Pf growth 96h inconclusive (no result: Shiga inhibitor, CHX counter)
CC1=C(C(=O)NCc2cccc(Br)c2)C2(CCCCC2)OC1=O	none (no result: Shiga inhibitor, Pf growth 96h, Pf growth 48h, CHX counter)
CC(C)[C@H](NC(=O)c1ccco1)C(=O)OCC(=O)N1CCc2ccccc21	Shiga inhibitor 73, CHX counter 14 (no result: Pf growth 96h)
Cn1c(=O)c2c(ncn2Cc2ccc(Cl)c(Cl)c2)n(C)c1=O	HCMV antiviral -70
N#CC1=C(N)OC2=C(CCc3ccccc32)C1c1ccccc1 (configuration not stated)	HCMV antiviral -92, Pf growth 48h 12µM
COc1ccc2c(c1OC)C(=O)N1c3ccccc3C(=O)N(c3ccccc3)C21 (configuration not stated)	Pf growth 96h 10µM, Pf growth 48h 13µM
CC(C)n1c(NCc2ccc(Cl)cc2)nc2ccccc21	HCMV antiviral inconclusive
COc1ccc(/C=C/c2c([N+](=O)[O-])c(=O)n(C)c(=O)n2C)c(OC)c1OC	HCMV antiviral -65, Pf growth 48h inconclusive
CCCCCSc1ncnc2c1sc1nc(N3CCOCC3)c3c(c12)CCCC3	none (no result: Shiga inhibitor, Pf growth 96h, Pf growth 48h, CHX counter)

Screening data (PubChem BioAssay)
